# IMPase inh: membrane-permeable compound that blocks inositol monophosphatase. 120,000 tested, under 10 active. P97697. inhibition (IP1 accumulation), % at 46.1 µM. CHO-M1 cells, IP1 accumulation, HTRF TR-FRET ratio; active = well fitted curve in the direction sought with a large enough effect in the signal ratio, not every such curve was filed as active; inconclusive = small, poorly fitted or top-dose-only effect, or a change in a side signal; inactive = no such curve, though single readings can be large or run the other way; the % refers to the signal ratio;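 note: cells stimulated with carbachol in lithium chloride buffer; plate controls were DMSO basal wells for no effect and reference inhibitor wells for full effect; higher means more IMPase inhibition seen as more IP1 and lower FRET ratio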
# Target sequence (P97697 whole entry, looked up): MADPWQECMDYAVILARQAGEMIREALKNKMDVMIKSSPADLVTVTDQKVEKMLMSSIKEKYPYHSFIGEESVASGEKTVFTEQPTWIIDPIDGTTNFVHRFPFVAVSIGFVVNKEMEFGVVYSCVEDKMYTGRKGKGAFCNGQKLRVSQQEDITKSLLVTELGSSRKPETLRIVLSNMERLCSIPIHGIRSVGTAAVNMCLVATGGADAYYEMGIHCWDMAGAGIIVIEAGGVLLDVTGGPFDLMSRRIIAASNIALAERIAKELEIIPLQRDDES
#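 Cellular IMPase inhibition is scored as a rise in cytosolic IP1, detected by competitive TR-FRET between d2-labelled IP1 and a europium anti-IP1 antibody. M1-expressing CHO cells were stimulated with carbachol for 30 min at 37C, with lithium (50 mM LiCl) present in the buffer.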
# 12-hLO inh: blocks human 12-lipoxygenase activity; P18054; purified 12-hLO, xylenol orange hydroperoxide absorbance; Potency, µM (series often up to 57.1 µM), without a hit: at the highest dose activity change, negative = inhibition, actives largely listed as inhibitors; actives 0.12% (n = 150,000); active = well fitted curve in the direction sought with a large enough effect; inconclusive = small, poorly fitted or top-dose-only effect, or another doubt; inactive = no such curve, though single readings can be large; an effect the other way counts as inactive or inconclusive; note: potency is the fitted concentration of half-maximal effect; nearly all actives have a fitted effect of over 55% in size
#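 Xylenol orange chromogenic assay: hydroperoxide from 12hLO oxidises Fe(II), giving red-shifted Fe(III)-XO absorbance. Conditions: 150 nM enzyme, 40 uM arachidonic acid, 25 mM Hepes pH 7.0, 0.01% Triton X-100, 30 min, room temperature.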
# IMPase Li inh: cell-permeable IMPase inhibitors with lithium potentiation | CHO-M1 cells, IP1 TR-FRET (IP-One), carbachol + lithium | Potency, µM (doses to about 59.4 µM), for inactives: at the highest dose activity, negative = IMPase inhibition, hits mostly inhibitors | actives 0.35% (n = 210,000) | AID 1457; active = well fitted curve in the direction sought with a large enough effect; inconclusive = small, poorly fitted or top-dose-only effect, or another doubt; inactive = no such curve, though single readings can be large; an effect the other way counts as inactive or inconclusive;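 note: IP1 builds up when IMPase is blocked and the TR-FRET signal falls; potency is the fitted concentration of half-maximal effect; plate controls were basal vehicle for no effect and high inhibitor control for full effect; nearly all actives have a fitted effect of over 50% in size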
#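 CHO cells stably expressing M1 receptor (2000/well) were cultured 16–30 h, then exposed to compounds with a small lithium addition for 30 min at 37C. IP1 was measured by TR-FRET competition; AC50 from Hill fits.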
# ALDH1A1 block: blocks purified human ALDH1A1 activity; P00352; Purified ALDH1A1, NADH fluorescence, propionaldehyde substrate; Potency, µM (highest dose often 75.3 µM), for inactives: top-dose activity, negative = inhibition, actives largely listed as inhibitors; actives 7.3% (n = 220,000); AID 1030;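 note: potency is the fitted concentration of half-maximal effect; plate controls were no enzyme wells and a reference inhibitor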
# Target sequence (P00352 whole entry, looked up): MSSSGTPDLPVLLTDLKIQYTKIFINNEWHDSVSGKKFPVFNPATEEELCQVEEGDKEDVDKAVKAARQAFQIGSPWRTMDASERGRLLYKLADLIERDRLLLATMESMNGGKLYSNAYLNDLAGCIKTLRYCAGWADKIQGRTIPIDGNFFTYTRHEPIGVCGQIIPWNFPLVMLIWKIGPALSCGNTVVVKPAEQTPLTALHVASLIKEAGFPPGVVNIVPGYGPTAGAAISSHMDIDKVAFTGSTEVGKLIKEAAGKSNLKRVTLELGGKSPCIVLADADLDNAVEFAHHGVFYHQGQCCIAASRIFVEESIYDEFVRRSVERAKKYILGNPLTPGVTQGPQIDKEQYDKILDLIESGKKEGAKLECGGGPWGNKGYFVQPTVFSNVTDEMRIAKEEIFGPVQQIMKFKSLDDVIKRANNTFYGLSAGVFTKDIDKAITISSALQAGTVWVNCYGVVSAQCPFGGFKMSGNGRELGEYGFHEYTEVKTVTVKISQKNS
# PNC inhibitor: inhibitors of perinucleolar compartment assembly; activity change (PNC), negative = inhibition, % at 10 µM; actives 3.1% (n = 140,000); AID 2417; PC3M PTB-GFP, PNC prevalence imaging, 16 h; active compounds read low;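 active = readout at or below -70, meaning at least 70% loss of cells showing the perinucleolar compartment, a nuclear body marking cancer cells; inconclusive = readout between -30 and a set limit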;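 note: plate controls were DMSO wells for no effect and camptothecin positive control wells for full effect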
#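 Read-out is percentage of cells bearing a perinucleolar compartment, from automated 20x imaging of fixed, Hoechst-stained PC3M PTB-GFP cells. Cells were seeded 4 h, then exposed 16 h to compound (23 nl of library stock) in duplicate plates.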
# HPGD inh: HPGD (human) dehydrogenase inhibition. purified HPGD, NADH fluorescence kinetic, PGE2 substrate. Potency, µM, for inactives: at the top dose activity change, negative = inhibition, actives largely listed as inhibitors. actives 4.3% (n = 150,000). AID 894; note: potency is the fitted concentration of half-maximal effect
#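 20 nM HPGD preincubated 15 min at room temperature with compound in 50 mM Tris-HCl pH 8, 0.01% Tween 20. Started with 1 mM NAD+ and 30 uM prostaglandin E2; NADH fluorescence (360/450 nm) read 5 times over 30-s intervals, last minus first.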
# Starred values were filed as active, the others as inactive; ? = inconclusive; . = not tested or not shown; [ ] = remark or other dose. Only some compounds are listed: those with a hit (about 11% of all), similar ones and a draw of the others. Unless noted, calls come from the whole dose curve; as a rule, active = well fitted inhibition curve with a large enough effect (not every such curve was filed as active); inconclusive = small, poorly fitted or top-dose-only effect, or another doubt; inactive = no such curve, though single readings can be large or run the other way. Unless noted, % is set by controls: 0 for no effect and ±100 for the full control effect.
SMILES,IMPase inh,12-hLO inh,IMPase Li inh,ALDH1A1 block,PNC inhibitor,HPGD inh
O=C(c1cc(C(F)(F)F)cc(C(F)(F)F)c1)N1CCC2(CCN(Cc3nccs3)CC2)CC1,.,-2.9%,6.1%,14.8%,.,-1.3%
CCN1C(c2ccc(F)cc2)=CS/C1=C(\C#N)c1nnc2n1-c1ccccc1SC2,13.5,-14.9%,-13.1%[38.3 µM],12.6µM*,16.7,?
Nc1nc2nc3c(nc2c(=O)[nH]1)CN(c1ccc(C(=O)O)cc1)C3=O,.,1.6%[11.4 µM],-4.6%,8.8%[13.5 µM],.,-1.0%
COc1ccc2[nH]cc(CCNc3nc(-c4cccc(C#N)c4)nc4ccccc34)c2c1,.,.,11.8%,?,.,.
NC1(C(=O)NC2(C(=O)O)CCCC2)CCCC1,.,-3.9%[11.4 µM],-6.6%,10.9%[13.5 µM],.,-1.1%
O=C(CSc1nnnn1Cc1ccccc1)Nc1ccc2c(c1)OCO2,9.7,-8.8%,42.2%[38.3 µM],-46.9%,33.9,-21.6%
Cc1ccc(NCCC(=O)c2cccs2)cc1Cl,0.2,-5.1%,-2.1%,2.51µM*,13.4,-6.7%
COc1ccc(C(=O)O)cc1Nc1cc(C)nc2ncnn12,4.5,-1.3%,-0.4%[38.3 µM],-3.8%,8.6,25.1µM*
CCOC(=O)C(C)(C)N(Cc1cccc(C)c1)S(=O)(=O)c1cccc([N+](=O)[O-])c1,9.8,-1.3%,8.8%,17.8µM*,33.5,-8.7%
COc1cc(C(=O)O/N=C2\C=CC(=O)C(C)=C2)cc(OC)c1OC,13.6,-7.5%,35.6%[38.3 µM],14.1µM*,112.3,-14.8%
CCOC(=O)c1c(-c2ccccc2)csc1/N=C/C1C(=O)CCCC1=O,.,-7.7%,-8.7%,3.55µM*,38.1,-6.7%
O=C(Cn1cnc2ccccc2c1=O)Nc1ccc(-c2nnc3n2CCCCC3)cc1,-1.5,-3.6%,-4.7%[38.3 µM],14.1µM*,11.8,12.6µM*
Cc1ccc(C)c2[nH]c(=O)c(CN(Cc3nnnn3C3CCCCC3)CC3CCCO3)cc12 (stereo not drawn),1.8,-4.2%,16.9%[38.3 µM],1.78µM*,-13.8,-16.0%
O=C(CC1N=C2c3ccccc3N=C(SCC(=O)Nc3ccccc3F)N2C1=O)NCc1ccc2c(c1)OCO2 (stereo not drawn),5.7,.,.,.,.,.
O=C1/C(=C/c2ccc([N+](=O)[O-])cc2)C=C(c2ccccc2)N1c1ccccc1,?,-8.4%,.,-1.9%,9.6,.
CC1(C)CC(=O)C(N=Nc2cc(Cl)c(Cl)c(Cl)c2)=C(O)C1,-12.7,-6.8%,-3.3%[38.3 µM],5.01µM*,17.7,-8.1%
O=[N+]([O-])c1ccc(N/N=C/c2ccc(O)c(O)c2O)c(S(=O)(=O)N2CCOCC2)c1,.,.,16.9%,3.55µM*,.,.
Cc1ccc(Cc2cnc(NC(=O)c3ccco3)s2)cc1,6.2,5.5%,21.7%[38.3 µM],-10.5%,13.5,-6.4%
C#CCN1C(=O)S/C(=C/c2cc(C)n(CC)c2C)C1=O,-3.6,-1.4%,.,7.51µM*,17.0,.
CC(=O)OC[C@@H]1O[C@H](C/C=N\OC[C@@H](O)[C@H]2O[C@H]3OC(C)(C)O[C@H]3[C@@H]2O)C=C[C@@H]1OC(C)=O,.,.,.,6.3%[13.5 µM],.,.
Cc1cc2c(nc1C)CCCCN2C[C@H](O)CN1CCCc2nc(-c3ccc(Br)cc3)ccc21,.,.,.,-1.3%[13.5 µM],.,.
Cc1ccc(S(=O)(=O)N(CC(=O)O)c2ccc(Cl)cc2)cc1,.,-4.5%,.,2.6%,.,-6.0%
CCc1ccc(CNC(=O)c2ccc3c(c2)N=C(C)c2cc(C)ccc2S3)cc1,11.6,.,.,.,.,.
CC(C)=CCC/C(C)=C/CO/N=C1/[C@H]2O[C@@H]2[C@@H](O)[C@H]2[C@H]1CCn1c(=O)n(C)c(=O)n12,.,.,.,11.0%[13.5 µM],.,.
COCC(=O)NC1CCN(S(=O)(=O)c2ccc(C(=O)O)cc2)CC1,5.5,-6.7%,.,-0.5%,-121.8*,.
SMILES,IMPase inh,12-hLO inh,IMPase Li inh,ALDH1A1 block,PNC inhibitor,HPGD inh
N#C/C(=C/c1ccc(Br)o1)C(N)=O,.,-1.3%,1.5%,-7.0%,-87.1*,-16.7%
Cc1cccc(OCC(=O)Nc2ccccc2C(F)(F)F)c1,.,1.8%,-1.0%,-4.3%,13.1,17.8µM*
Cc1ccccc1C(=O)c1cccn1CC(=O)NCC1CCCO1 (stereo not drawn),?,-6.7%,.,-3.0%,1.5,.
Nc1ccccc1S[C@@H](C[N+](=O)[O-])c1ccc2c(c1)OCO2,.,-16.9%[11.4 µM],11.4%,3.55µM*,.,3.16µM*
CC(C)=CCC/C(C)=C/CO/N=C1/C[C@@H](O)[C@@H](O)[C@@H]2[C@@H]3C(=O)N(C[C@@H]4CCCO4)C(=O)[C@H]3CC[C@H]12,.,.,.,-3.8%[13.5 µM],.,.
COc1ccc(N2CCCn3c2nc2c3c(=O)n(Cc3ccccc3F)c(=O)n2C)c(OC)c1,3.3,-1.2%,13.0%[38.3 µM],11.2µM*,-15.5,?
CC(C)n1c(SCC(=O)Nc2nc3c(s2)CCCC3)nc2c1c(=O)n(C)c(=O)n2C,5.3,-1.2%,15.9%,-21.9%,-100.0*,-15.6%
Cc1ccc(S(=O)(=O)c2c(C)nn(-c3ccccc3)c2OC(=O)c2ccccc2F)cc1,1.2,.,.,.,.,.
COc1ccc(-c2[nH]ncc2CN(Cc2nccn2C)C(C)C)c(F)c1,.,.,6.5%,22.4µM*,.,.
O=C(O)c1ccccc1N/N=C/c1c(Sc2nnnn2-c2ccccc2)nc2ccccn2c1=O,.,.,.,2µM*,.,.
C=CCNC(=O)c1ccccc1CCc1ccccc1,.,.,0.4%,-2.6%,.,.
O=C(CSc1nnc(-c2ccccn2)n1Cc1ccccc1)N1CCCC1,-5.6,8.9%,5.8%,-11.0%,10.5,28.2µM*
O=c1cc(-c2ccccc2O)oc2cc(O)ccc12,.,-2.8%,-22.7%,3.5%,.,?
O=C(N/N=C/c1c(Cl)cccc1Cl)c1ccc(F)cc1,10.0,-4.1%,-5.6%[38.3 µM],11.0%,3.2,-2.9%
COc1ccc(N(CC(=O)NCc2ccco2)S(C)(=O)=O)cc1,-8.0,-1.8%,-15.0%[38.3 µM],2.0%,-4.6,-6.7%
CCCCOc1ccc(Cn2c(=O)sc3ccccc32)cc1OC,0.2,.,.,.,.,.
CCn1c(SCC(=O)C(C)(C)C)nnc1-c1cnccn1,-1.2,0.6%,13.8%,?,-100.0*,?
COc1ccc(Nc2nc(Cl)nc(N3CCN(c4ccc(OC)cc4)CC3)n2)cc1,.,.,29.4%,-1.7%,.,.
COc1cc(NC(=O)C2CCC(CNc3c(N4CCCCC4)c(=O)c3=O)CC2)cc(OC)c1 (stereo not drawn),-5.9,-3.9%,23.3%[38.3 µM],8.5%,-6.1,-8.8%
CCOC(=O)c1c(C)[nH]c(C)c1C(=O)CSc1nc2ccccc2c(=O)n1-c1ccc(CC)cc1,.,1.9%,5.8%,?,142.6,-7.5%
COc1cccc(C2=CC(c3cccc(OC)c3OC)n3nnnc3N2)c1 (stereo not drawn),1.3,-5.1%,19.6%[38.3 µM],?,-86.6*,-25.6%
CC(=O)c1cc(NC(=O)c2ccc(C)cc2)c(=O)oc1C,.,.,6.7%,22.4µM*,.,.
COc1ccc2c(c1)C=C(C(=O)OCc1cccnc1)CO2,.,.,9.5%,8.91µM*,.,.
